Assay [1] can be described thus: qHTS profiling for inhibitors of Plasmodium falciparum (3D7) proliferation (AID 743322).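 Note: infected erythrocytes exposed to compound for 72 h before lysis; 100% = DMSO vehicle wells and 0% = 0.29 µM artemisinin.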 Particulars: P. falciparum 3D7 proliferation; at 28.7 µM (top of the series). The procedure, abridged: (§1)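 Erythrocytes infected with P. falciparum (0.3% parasitemia, 2.5% hematocrit) incubated with compounds 72 h at 37 C, 5% CO2. Lysis with saponin/Triton buffer containing SYBR Green I, overnight at room temperature in the dark; DNA fluorescence (485/535 nm) normalised to 0.29 uM artemisinin and DMSO.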
For orientation: In qHTS, concentration-response curves come from the screen itself.

The nature of assay [2]: qHTS profiling for inhibitors of Plasmodium falciparum (DD2) proliferation (AID 743323). Particulars: lower = more inhibition; at 28.7 µM (top of the series). An outline of the steps:
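SYBR Green fluorescence (ex 485, em 535 nm) of lysed cultures gives parasite DNA content; wells normalized to artemisinin (0.29 uM) and DMSO controls. Infected red cells: 0.3% parasitemia, 2.5% hematocrit, 72 h, 37 C.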

The nature of assay [3]: qHTS profiling for inhibitors of Plasmodium falciparum (HB3) proliferation (AID 743324; active = well fitted curve in the direction sought with a large enough effect; an effect the other way counts as inactive or inconclusive;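 note: 100% = DMSO vehicle wells and 0% = artemisinin-treated control wells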). Particulars: Plasmodium falciparum HB3 blood-stage proliferation; at 28.7 µM (top of the series). The procedure, abridged: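 P. falciparum HB3 grown in erythrocytes (0.3% parasitemia, 2.5% hematocrit final) with compound for 72 h at 37 C, 5% CO2. Parasite DNA detected by SYBR Green after saponin/triton lysis overnight; normalized to 0.29 uM artemisinin and DMSO.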

The nature of assay [4]: qHTS profiling of the MIPE4 collection as inhibitors of Plasmodium falciparum (DD2) proliferation (AID 743345). Particulars: P. falciparum Dd2 in erythrocytes, SYBR Green DNA, 72 h; at 28.5 µM (top of the series) unless noted. An outline of the steps:
as §1

Assay [5] can be described thus: qHTS profiling of the MIPE4 collection as inhibitors of Plasmodium falciparum (DD2) proliferation (Rep 2) (AID 743346). Particulars: P. falciparum Dd2 in erythrocytes, SYBR Green DNA, 72 h; at 28.5 µM (top of the series) unless noted. An outline of the steps:
as §1

A short description of assay [6]: qHTS profiling of the MIPE4 collection as inhibitors of Plasmodium falciparum (HB3) proliferation (AID 743347).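 Note: plate controls were DMSO vehicle wells for no effect and artemisinin wells for full effect.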 Particulars: P. falciparum HB3 in erythrocytes, SYBR Green DNA, 72 h; at 28.5 µM (top of the series) unless noted. The procedure, abridged:
as §1

Assay [7] can be described thus: High-throughput drug toxicity screening in the BPDCN cell line Gen2.2 (AID 1224824).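 Note: cells exposed to compounds for 48 h before reading.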 Particulars: Gen2.2 BPDCN cells; at 45.8 µM (top of the series) unless noted. The procedure, abridged: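 Gen2.2 cells, 500 per well in phenol red-free RPMI with 10% FBS, exposed to compounds 48 h at 37 C, 5% CO2; viability by CellTiter-Glo luminescence. Percent activity scaled to DMSO (100%) and 9.2 uM bortezomib final (0%).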

A short description of assay [8]: High-throughput drug toxicity screening in the BPDCN cell line Cal-1 (AID 1224825). Conditions: Cal-1 BPDCN cell viability, qHTS; at 45.8 µM (top of the series) unless noted. The procedure, abridged:
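Exponentially growing Cal-1 cells, 500 per well in phenol red-free RPMI with 10% FBS, were exposed to compounds for 48 h at 37 °C, 5% CO2. Viability was read by CellTiter-Glo luminescence and normalised to DMSO (100%) and 9.2 uM bortezomib (0%).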

A short description of assay [9]: qHTS assay for measurement of the activity of small molecule inhibitors on Zika virus induced Caspase-3 activity in human astrocytoma cells (AID 1224859; active = well fitted curve in the direction sought with a large enough effect; an effect the other way counts as inactive or inconclusive;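 note: plate controls were ZIKV-infected untreated cells for no effect and uninfected cells for full effect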). The procedure, abridged: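 Luminescent caspase-3/7 read-out (30 min reagent, room temperature) in human SNB-19 cells infected 6 h with ZIKV (2 FFU/cell) after 1 h compound pre-incubation; Data were normalised to uninfected and infected wells.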

Assay [10] can be described thus: qHTS Screen of the MIPE 4.0 Collection Against Ewings Sarcoma (RDES) (AID 1259252; active = well fitted curve in the direction sought with a large enough effect; an effect the other way counts as inactive or inconclusive; note: nearly all actives have a fitted effect of over 35% in size; note: potency is the fitted concentration of half-maximal effect). The procedure, abridged:
(§2)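 Measured: ATP luminescence (CellTiter-Glo) 10 min after reagent addition, following 48 h drug treatment. Relative luciferase units converted to percent activity, with no-cell wells as full and DMSO wells as zero inhibition.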

Assay [11] can be described thus: qHTS Screen of the MIPE 4.0 Collection Against Ewings Sarcoma (TC71) (AID 1259253; active = well fitted curve in the direction sought with a large enough effect; an effect the other way counts as inactive or inconclusive; note: nearly all actives have a fitted effect of over 40% in size; note: potency is the fitted concentration of half-maximal effect). The procedure, abridged: as §2
Assay [12] is described as follows: qHTS Screen of the MIPE 4.0 Collection Against Ewings Sarcoma (EW8) (AID 1259255; active = well fitted curve in the direction sought with a large enough effect; an effect the other way counts as inactive or inconclusive; note: nearly all actives have a fitted effect of over 35% in size; note: potency is the fitted concentration of half-maximal effect;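 for viability: 100% = DMSO-treated cells and 0% = medium-only wells without cells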). An outline of the steps:
as §2

Assay [13] can be described thus: qHTS assay for measurement of the activity of small molecule inhibitors on Zika virus induced Caspase-3 activity in human iPSC derived neural progenitor cells (hNPCs) (AID 1224857; active = well fitted curve in the direction sought with a large enough effect; an effect the other way counts as inactive or inconclusive; note: nearly all actives have a fitted effect of over 65% in size; note: potency is the fitted concentration of half-maximal effect). The procedure, abridged:
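Percent inhibition of virus-induced caspase-3/7 luminescence (Caspase-Glo), scaled between uninfected cells and Zika-infected cells. hNPCs received compound 1 hr before ZIKV at 2 FFU/cell, with 6 hours infection at 37 C.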

A short description of assay [14]: qHTS profiling of the MIPE4 collection as inhibitors of Plasmodium falciparum (3D7) proliferation (AID 743344).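 Note: scaled between DMSO vehicle wells and 0.29 µM artemisinin as full inhibition.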 Conditions: P. falciparum 3D7 in erythrocytes, SYBR Green DNA fluorescence, 72 h; at 28.5 µM (top of the series) unless noted. An outline of the steps:
as §1

Assay [15] is described as follows: qHTS assay for small molecule agonists of the antioxidant response element (ARE) signaling pathway measured by Nrf2-dependant transcriptional activity - cell viability counter screen (AID 720653; active = well fitted curve in the direction sought with a large enough effect in the repeat runs; an effect the other way counts as inactive or inconclusive; note: % is set by controls: 0 for no effect and ±100 for the full control effect). Particulars: ARE-bla HepG2 viability, CellTiter-Glo ATP luminescence, 16 h; max response: stronger effect = lower value. The procedure, abridged:
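ARE-bla HepG2 cells (2,000/well) rested 5 hrs at 37C/5% CO2, then exposed to compounds in DMSO for 16 hrs. Viability was read in the same wells as intracellular ATP by luminescence, 30 min at room temperature after reagent addition.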

Assay [16] is described as follows: qHTS assay for cell viability of the p53RE-bla HCT-116 cell line (AID 743292; active = well fitted curve in the direction sought with a large enough effect; an effect the other way counts as inactive or inconclusive; note: % is set by controls: 0 for no effect and ±100 for the full control effect; nearly all actives have a fitted effect of over 55% in size). The procedure, abridged: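 Intracellular ATP of p53RE-bla HCT-116 cells measured by luciferase luminescence following 16 h compound incubation at 37 C; DMSO-only wells served as vehicle controls.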
The nature of assay [17]: qHTS Assay for Identifying Gametocytocidal Compounds (AID 743244; active = well fitted curve in the direction sought with a large enough effect; an effect the other way counts as inactive or inconclusive;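 note: % is set by controls: 0 for no effect and ±100 for the full control effect; actives lower the fluorescent signal which means gametocytes are killed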). Conditions: P. falciparum 3D7 stage III-V gametocytes, alamarBlue, 72 h; max response: stronger effect = lower value. An outline of the steps: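 Viability read-out was resazurin reduction (alamarBlue, 24 h) measured at Ex 525/Em 598 nm. Beforehand, late-stage (III-V) 3D7 P. falciparum gametocytes at 20,000 cells/well were incubated with compound 72 h at 37C under 5% CO2.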

Where “and” joins values, the source holds several entries; their conditions need not be identical. Equal entries are not always repeated. Inconclusive results are not listed. Calls of active or inactive are those of the source. Unless noted, the rule behind the calls is not given here.

In the case of `CO[C@H]1C=CC=C(C)C(=O)NC2=CC(=O)C(NCCN(C)C)=C(C[C@@H](C)C[C@H](OC)[C@@H](O)[C@@H](C)C=C(C)[C@@H]1OC(N)=O)C2=O`, the remaining parasite growth % (stronger effect = lower value) in assay [1] is -0.553%. Further, the activity, percent of control in [2] is -0.115%. For the same molecule, the remaining proliferation (% of control), lower = more inhibition in assay [3] was -2.33%. The molecule also gave a parasite growth remaining, % of DMSO control (lower = more inhibition) in assay [4] of 6.82%. Besides, the parasite growth, % of control (lower = inhibition) in [5] was 6.75%. Besides, in assay [6], the growth, % of control was determined as 6.65%. The cell viability, % of control (lower = more cytotoxic) in assay [7] worked out at 4.49%. Further, the viability (% of control) in assay [8] is 3.52%. Also, the Potency entry in assay [9] was “inactive”. In addition, the Potency in [10], in [11] and in assay [12] was 0.235 µM (active) in each case.
For `CC(C)C(C)C=CC(C)C1CCC2C3=CC=C4CC(O)CCC4(C)C3CCC21C` (configuration not stated), the parasite growth, % of control (lower = inhibition) in assay [5] was found to be 92.8%. This molecule also yielded a growth, % of control in [6] of 98%. Besides, the cell viability, % of control (lower = more cytotoxic) in [7] worked out at 136%. Further, the viability (% of control) in assay [8] was determined as 127%. Also, the Potency entry in [13] and in assay [12] was “inactive” each time.
On to `CC=CC[C@@H](C)C(=O)[C@H]1C(=O)N[C@@H](C(C)C)C(=O)N(C)CC(=O)N(C)[C@@H](CC(C)C)C(=O)N[C@@H](C(C)C)C(=O)N(C)[C@@H](CC(C)C)C(=O)N[C@@H](C)C(=O)N[C@H](C)C(=O)N(C)[C@@H](CC(C)C)C(=O)N(C)[C@@H](CC(C)C)C(=O)N(C)[C@@H](C(C)C)C(=O)N1C`, for which, in [14], the parasite growth, % of DMSO control was 90.9%. Moreover, the parasite growth remaining, % of DMSO control (lower = more inhibition) in assay [4] amounted to 93.4%. Moreover, in assay [5], the parasite growth, % of control (lower = inhibition) was 107%. Moreover, the cell viability, % of control (lower = more cytotoxic) in assay [7] was found to be 62.3%. For the same molecule, the viability (% of control) in assay [8] amounted to 37%. The Potency result in assay [9] and in [12] was “inactive” each time. In addition, the Potency in assay [10] is 18.7 µM (active); in assay [11] it was 16.6 µM (active).
Take `O=c1cc(-c2ccccc2)oc2cc(O)cc(O)c12`: the max response in assay [15] was -2.85% (inactive). Moreover, the Potency result in assay [16] is “inactive”. The parasite growth remaining, % of DMSO control (lower = more inhibition) in assay [4] was found to be 89.3%. Also, the parasite growth, % of control (lower = inhibition) in assay [5] was 49.8%. For the same molecule, the growth, % of control in assay [6] was 43.5%. The cell viability, % of control (lower = more cytotoxic) in assay [7] was found to be 45.9%. In [8], the viability (% of control) amounted to 52.1%. Also, in assay [13], the Potency was 20.9 µM (active).
`Nc1ncnc2c1ncn2[C@@H]1O[C@@H](CO)[C@H](O)[C@H]1O`: in assay [4], the parasite growth remaining, % of DMSO control (lower = more inhibition) is 84.1%. Moreover, in assay [5], the parasite growth, % of control (lower = inhibition) stood at 114%. This molecule also gave a growth, % of control in assay [6] of 111%. Moreover, the cell viability, % of control (lower = more cytotoxic) in assay [7] was found to be 235%. The viability (% of control) in assay [8] came out at 117%. Also, the Potency result in assay [9], in [10], in assay [11] and in assay [12] was “inactive” each time.
`CCn1cc(C(=O)O)c(=O)c2ccc(C)nc21`: the max response in [15] was 11.7% (inactive) and 3.46% (inactive); in assay [17] it was 5.72% (inactive) and 15.6% (inactive). In addition, the Potency result in assay [16], in assay [9], in assay [10], in assay [11] and in assay [12] was “inactive” in each case. Further, the cell viability, % of control (lower = more cytotoxic) in [7] came out at 120%. In addition, the viability (% of control) in assay [8] came to 113%.
Regarding `CCOc1ccc(Nc2nc(-c3c(C)nc4ccccn34)cs2)cc1`, in assay [1], the remaining parasite growth % (stronger effect = lower value) was 2.43%. For the same molecule, in assay [2], the activity, percent of control was determined as 5.76%. Also, in assay [3], the remaining proliferation (% of control), lower = more inhibition turned out to be 7.43%. This molecule also returned a parasite growth remaining, % of DMSO control (lower = more inhibition) in [4] of 17.3%. For the same molecule, the parasite growth, % of control (lower = inhibition) in assay [5] was 15.8%. In addition, the cell viability, % of control (lower = more cytotoxic) in assay [7] is 11%. In addition, the viability (% of control) in assay [8] was 7.46%. Also, the Potency result in assay [13] is “inactive”.
In [4], `C[C@]12CC[C@@H]3c4ccc(O)cc4CC[C@H]3[C@H]1C[C@@H](O)[C@H]2O` gave a parasite growth remaining, % of DMSO control (lower = more inhibition) of 91.2%. The parasite growth, % of control (lower = inhibition) in [5] came out at 76.7%. The molecule also registered a growth, % of control in [6] of 63.5%. For the same molecule, the cell viability, % of control (lower = more cytotoxic) in [7] amounted to 77.1%. Also, the viability (% of control) in assay [8] was determined as 67.8%. Besides, the Potency entry in [13] was “inactive”.
For `Nc1nc(F)nc2c1ncn2[C@@H]1O[C@H](COP(=O)(O)O)[C@@H](O)[C@H]1O`, the parasite growth, % of DMSO control in assay [14] stood at 27.2%. The same molecule showed a parasite growth remaining, % of DMSO control (lower = more inhibition) in assay [4] of 19.9%. In assay [5], the parasite growth, % of control (lower = inhibition) stood at 10.9%. The growth, % of control in assay [6] was determined as 8.49%. Besides, the cell viability, % of control (lower = more cytotoxic) in [7] is 97.6%. The viability (% of control) in assay [8] was determined as 12.5%. Further, the Potency entry in assay [9] was “inactive”. In addition, the Potency was 11.8 µM (active) in assay [10], 14.8 µM (active) in assay [11] and 14.8 µM (active) in [12].
